Source: PubChem BioAssay (National Center for Advancing Translational Sciences (NCATS))
VDR inh: inhibitors of human vitamin D receptor; Potency, µM, inactives show max response, negative = inhibition, usual class: inhibitors; AID 504847; VDR-SRC2-3 peptide fluorescence polarization, 2 h; actives 0.93% (n = 400,000); also: % is scaled to controls: 0 for no effect and ±100 for the full control effect
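VDR–SRC2-3 interaction, FP format. Cmpds 23 nl via pintool, brief spin, 2 h ambient incubation.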
G9a block: blocks human histone lysine methyltransferase G9a; Q96KQ7; G9a H3K9 monomethylation, AlphaScreen, 2 h; Potency, µM (titrated, usually from 102 µM), for inactives: at the highest dose activity, negative = inhibition, actives largely listed as inhibitors; actives 8.8% (n = 350,000); AID 504332; also: % is scaled to controls: 0 for no effect and ±100 for the full control effect; nearly all actives have a fitted effect of over 75% in size
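Signal arises when biotinylated H3K9 peptide, once monomethylated, bridges streptavidin donor and antibody-captured acceptor beads. Enzyme at 20 nM was preincubated 15 min with test compounds; peptide 500 nM and SAM 20 uM then reacted for 2 h.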
Sfp inh: blocks B. subtilis Sfp PPTase activity; Biochemical Sfp PPTase activity, qHTS; Potency, µM, inactives show largest response in the series, negative = inhibition, usual class: inhibitors; actives 3.5% (n = 310,000);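 also: the enzyme is Sfp with the accession as filed and its product quenches rhodamine fluorescence; 0% = enzyme reaction without inhibitor and -100% = no enzyme wells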
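After 15 min at room temperature with compound, 15 nM Sfp received 5 uM rhodamine-CoA plus 12.5 uM BHQ-2-ybbR (50 mM Hepes pH 7.6, 10 mM MgCl2). Rate came from the fluorescence difference over 30 min, ex 525/em 598 nm.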
Glioma ERSR ind: inducers of ER stress response in human glioma cells. U87-MG GRP78 promoter luciferase reporter, 16 h. Potency, µM, inactives show at the top dose activation, actives largely listed as activators. actives 0.02% (n = 420,000). AID 602332; also: series mostly up to about 76 µM; % of control where 0% means no effect; nearly all actives have a fitted effect of over 35% in size
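Stably transfected U87-MG human glioma cells carrying a GRP78-based luminescent sensor were seeded at 1000 cells/well, pin-dosed with compounds and incubated 16 h. Luciferase reagent was then added, and end-point luminescence was read after 10 min at room temperature.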
12-LOX inh: blocks human arachidonate 12S-lipoxygenase; purified 12hLO, xylenol orange hydroperoxide absorbance; actives 1.1% (n = 580,000); Potency, µM (series often up to 108 µM), without a hit: top-dose activity change, negative = inhibition, usual class: inhibitors; P18054; AID 1671190; also: % is scaled to controls: 0 for no effect and ±100 for the full control effect
Target sequence (P18054 whole entry, looked up): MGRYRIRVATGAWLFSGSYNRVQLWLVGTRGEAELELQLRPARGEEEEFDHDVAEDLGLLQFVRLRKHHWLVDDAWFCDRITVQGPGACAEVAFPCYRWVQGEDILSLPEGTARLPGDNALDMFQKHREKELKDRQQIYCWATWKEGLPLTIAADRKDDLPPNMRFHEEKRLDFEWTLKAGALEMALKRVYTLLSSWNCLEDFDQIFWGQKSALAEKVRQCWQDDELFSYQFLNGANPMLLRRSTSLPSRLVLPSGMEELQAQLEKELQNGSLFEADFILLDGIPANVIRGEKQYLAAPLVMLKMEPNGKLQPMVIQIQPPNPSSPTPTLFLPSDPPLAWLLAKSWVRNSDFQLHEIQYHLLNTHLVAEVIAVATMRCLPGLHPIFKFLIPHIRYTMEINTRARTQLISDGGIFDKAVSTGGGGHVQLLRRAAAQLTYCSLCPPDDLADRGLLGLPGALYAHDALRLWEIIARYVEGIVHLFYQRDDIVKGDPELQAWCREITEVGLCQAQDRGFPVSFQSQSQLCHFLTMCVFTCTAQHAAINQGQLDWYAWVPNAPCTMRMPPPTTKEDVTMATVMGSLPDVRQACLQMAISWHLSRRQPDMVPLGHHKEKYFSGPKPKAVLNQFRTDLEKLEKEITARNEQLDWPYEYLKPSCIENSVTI
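Purified human 12hLO (150 nM final) in 25 mM Hepes, 0.01% Triton X-100, pH 7.0 was preincubated 15 min at room temperature with compound. Then 40 uM arachidonic acid was added, 30 min. Hydroperoxide was read by Fe-XO absorbance ratio 573/405 nm.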
Numbers without * were called inactive; ? = inconclusive; nt = not tested or not shown; [ ] = remark or other dose. This is one part of a sample in which hits are shown more often than they occur. Calls follow the shape of the dose curve; as a rule, active = well fitted curve in the direction sought with a large enough effect; inconclusive = small, poorly fitted or top-dose-only effect, or another doubt; inactive = no such curve, though single readings can be large; an effect the other way counts as inactive or inconclusive. Potency is read from the fitted curve at half-maximal effect.

SMILES	VDR inh	G9a block	Sfp inh	Glioma ERSR ind	12-LOX inh
Oc1ccc(/C=N/NC(=S)NC2CC3CCC2C3)cc1 (stereo unspecified)	-8.0%	nt	-0.4%	10.6%	17.8µM*
CCOc1ccc(C(CN2CCOCC2)C(C)=O)cc1OC (stereo unspecified)	nt	nt	nt	-9.9%	31.6µM*
COc1ccc(NC(=O)Cc2ccccc2)cn1	-2.3%	-5.7%	-0.8%	-1.1%	12.1%
c1ccc(CNc2nc(-c3ccc4c(c3)OCO4)nc3ccccc23)cc1	44.7µM*	10.4%[0.501 µM]	4.1%	-3.2%	?
Cc1cn2nc(C(=O)NCc3ccc(F)cc3)cc2c(N(C)Cc2ccccc2)n1	nt	nt	nt	nt	19.7%
COc1ccccc1NC(=S)NNC(=O)c1nn(C)c(C)c1Br	?	11.2µM*	1.6%	3.4%	5.2%
O=C(Nc1ccc(N2CCOCC2)c(S(=O)(=O)Nc2ccc(Cl)cc2)c1)c1ccc(=O)[nH]n1	2.7%	nt	nt	-5.5%	?
CCC(CC)c1nnc(NC(=O)C2CC(=O)N(CCc3ccc(F)cc3)C2)s1 (stereo unspecified)	79.4µM*	3.16µM*	11.2µM*	-0.7%	?
CCc1ccc(-n2nc3cc(C)c(NC(=O)c4cccc5ccccc45)cc3n2)cc1	-8.1%	?	nt	-0.6%	-20.6%
CCOc1ccc(/C=C2\SC(=S)N(CCC(=O)Nc3ccc(C(=O)O)cc3)C2=O)cc1	10.1%	28.2µM*	6.1%	1.1%	?
O=C(NCc1ccccc1)c1ccc(C2SCC(=O)N2Cc2ccccc2)cc1 (stereo unspecified)	10.5%	-14.4%[59 µM]	-5.0%	-2.6%	14.3%
CC1CSc2nc3sc4c(c3c(=O)n21)CCCC4 (stereo unspecified)	-10.7%	20µM*	?	0.3%	?
COc1cc(/C=C2/C(=N)N3C(=NC2=O)SN=C3S(=O)(=O)C(C)C)ccc1OS(=O)(=O)c1ccccc1	nt	0.7%[59 µM]	56.2µM*	nt	nt
Cc1cccc(OCCCCn2c(C3CC(=O)N(c4ccccc4Cl)C3)nc3ccccc32)c1 (stereo unspecified)	7.1%	12.6µM*	nt	-0.9%	-14.0%
Cn1cccc1Cc1nnc(SCC(=O)N2CCc3ccccc32)n1CCc1ccccc1	-16.3%	?	-8.4%	-2.8%	29.8%[57.4 µM]
CCC(=O)Oc1ccc2oc(=O)c(-c3ccc(OC)cc3)c(C)c2c1	nt	nt	nt	nt	37.3%
CC1=C(c2ccc(Cl)cc2)[N+](=O)C(C)(c2ccccc2)N1[O-] (stereo unspecified)	nt	nt	nt	nt	30.4%
O=[N+]([O-])c1ccccc1S(=O)(=O)NCc1cccs1	nt	nt	nt	nt	15.0%
S=C(NCCCc1ccccc1)NC1CCCCC1	6.9%	57.5%	13.1%	6.1%	44.7µM*
O=C(CCN1C(=O)/C(=C/c2ccc3c(c2)OCO3)SC1=S)Nc1ccc(C(=O)O)cc1	6.3%	21.1%[2.33 µM]	-6.5%	4.3%	?
COc1cc(C(=S)N2CCN(c3ccccc3Cl)CC2)cc(O)c1O	?	1.78µM*	35.5µM*	-4.6%	?
COc1ccc(CN2Cc3[nH]cnc3C[C@H]2C(=O)NC2CCCCC2)c2ccccc12	nt	nt	nt	nt	-2.0%[176 µM]
Cc1ccc(NC(=O)CN2C(=O)S/C(=C\c3cc(Cl)c(OCC(=O)O)c(Cl)c3)C2=O)cc1	70.8µM*	39.8µM*	50.1µM*	-1.8%	0.0%
Cc1ccc(/C=C/C(=O)Nc2nnc(C)s2)o1	-6.6%	-8.3%[59 µM]	-9.6%	0.2%	-3.6%
COc1ccc(S(=O)(=O)N2CCN(Cc3ccc(Cl)cc3)CC2)cc1	10.2%	2.51µM*	-14.1%	-3.3%	?
SMILES	VDR inh	G9a block	Sfp inh	Glioma ERSR ind	12-LOX inh
O=C(c1ccco1)N1CCN(C(=O)c2cc(-c3ccccn3)nc3ccc(Cl)cc23)CC1	-23.4%	?	15.8µM*	0.6%	?
Cc1ccc(-c2cn(C[C@H]3CC[C@@H]([C@@H]4CC[C@H](Cn5cc(-c6ccc(C)cc6)nn5)O4)O3)nn2)cc1	-18.8%	nt	10.1%	4.2%	-20.9%
Cc1cccc(C2c3[nH]c4ccccc4c3CCN2C(=O)c2nn(C)c(=O)c3ccccc23)n1 (stereo unspecified)	?	nt	-1.4%	-2.2%	-5.7%
O=C(C1CCCN(Cc2ccc([N+](=O)[O-])cc2)C1)N1CCCCC1 (stereo unspecified)	-12.5%	28.2µM*	-14.7%	-6.1%	0.0%
CC(C)OC(=O)c1cc(-c2ccc(C=O)o2)ccc1Cl	-4.5%	?	-11.2%	4.2%	?
COC1=C(N)C(=O)c2nc(-c3nc(C(=O)O)c(C)c(-c4ccc(OC)c(OC)c4O)c3N)ccc2C1=O	14.1µM*	?	3.55µM*	-10.6%	nt
Cc1c(C(=O)c2ccc(F)cc2F)c2ccccn2c1CCC#N	-3.2%	8.91µM*	?	-5.0%	?
O=C(C=C(Sc1ccccc1)Sc1ccccc1)C(F)(F)F	nt	nt	nt	nt	35.5µM*
Cc1ccc2c(C(=O)O)csc2c1	nt	nt	nt	nt	9.2%
CCCCCCN1C(=O)C(O)=C(C(C)=O)C1c1ccccc1[N+](=O)[O-] (stereo unspecified)	2.5%	50.1µM*	?	-1.1%	-28.8%
Nc1c(C(=O)NCc2ccco2)c2nc3ccccc3nc2n1CCc1ccccc1F	0.2%	?	56.2µM*	-2.7%	?
COc1ccc(NC2CCCN(C(=O)c3ccc4[nH]c(C)c(C)c4c3)C2)cc1 (stereo unspecified)	8.5%	39.8µM*	-0.2%	-5.0%	-9.0%
CC(=O)Nc1ccc(Nc2cc(C(C)C)nc3c(-c4ccccc4)cnn23)cc1	nt	nt	nt	nt	11.7%
CCc1cc(-c2n[nH]c(=S)n2CC)cs1	-6.8%	?	-11.1%	-2.7%	?
Cn1c(N/N=C/c2cc3ccccc3nc2Cl)nc2ccccc21	-5.8%	11.9%[59 µM]	79.4µM*	-3.8%	-8.3%
Cc1oc(/N=C/c2ccc(Cl)cc2Cl)c(C#N)c1C	30.1%	44.7µM*	4.3%	-4.9%	?
Cn1c(=O)n(Cc2ccccc2)c(=O)c2sc3c(c21)COC(C)(C)C3	nt	nt	nt	nt	-11.5%
Cc1ccc(Cl)cc1-n1ncc2c(=O)n(CC(N)=O)cnc21	nt	nt	nt	nt	-25.2%
CCOC(=O)c1c(/N=C/c2cc(OC)cc([N+](=O)[O-])c2O)sc(C)c1C	-5.6%	20µM*	?	-3.0%	?
O=C(NNC(=O)C1C2C=CC(C2)C1C(=O)O)c1ccccc1 (stereo unspecified)	10.6%	15.1%[59 µM]	?	1.4%	-10.9%
CC(C)CC1=C/C(=C/c2ccc(-c3ccccc3)o2)C(=O)O1	?	12.6µM*	?	3.0%	12.6µM*
COc1ccccc1Nc1c2c(nc3ccc(NC(=O)c4ccc(N(C)C)cc4)cc13)CCCC2	19.9%	7.94µM*	nt	-4.5%	-48.2%
COc1cc(/C=C(\C#N)C(=O)c2c[nH]c3ccccc23)cc(OC)c1O	12.0%	11.2µM*	-26.4%	-0.7%	-28.3%
